Sampled rows, rich in hits. Any-hit rate of the full collection: about 7.5%.
VP16 counter: VP16 counterscreen qHTS for inhibitors of ROR gamma transcriptional activity. actives 3.5% (n = 310,000). Drosophila S2 Gal4-VP16 UAS-luciferase, luminescence, 20 h. Potency, µM (highest dose often 53.6 µM), for the others: at the highest dose activity, negative = inhibition, most hits filed as inhibitors. AID 2546, 2010;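 also: Gal4-VP16 expression switched on by copper sulfate through the metallothionein promoter; potency is read from the fitted curve at half-maximal effect; nearly all actives have a fitted effect of over 50% in size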
B2AR arrestin: qHTS assay of beta-arrestin-biased ligands of beta2-adrenergic receptor. Beta-2 adrenergic receptor (Homo sapiens), P07550. beta-arrestin recruitment to beta2AR, cell-based reporter. Potency, µM (top dose mostly 46.1 µM), without a hit: at the highest dose activation, hits mostly activators. actives 0.02% (n = 330,000). AID 492947, 2010;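 also: potency is read from the fitted curve at half-maximal effect; 0% = DMSO controls and full agonism = EC100 isoproterenol or metaproterenol; nearly all actives have a fitted effect of over 65% in size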
Target sequence (P07550 whole entry, looked up): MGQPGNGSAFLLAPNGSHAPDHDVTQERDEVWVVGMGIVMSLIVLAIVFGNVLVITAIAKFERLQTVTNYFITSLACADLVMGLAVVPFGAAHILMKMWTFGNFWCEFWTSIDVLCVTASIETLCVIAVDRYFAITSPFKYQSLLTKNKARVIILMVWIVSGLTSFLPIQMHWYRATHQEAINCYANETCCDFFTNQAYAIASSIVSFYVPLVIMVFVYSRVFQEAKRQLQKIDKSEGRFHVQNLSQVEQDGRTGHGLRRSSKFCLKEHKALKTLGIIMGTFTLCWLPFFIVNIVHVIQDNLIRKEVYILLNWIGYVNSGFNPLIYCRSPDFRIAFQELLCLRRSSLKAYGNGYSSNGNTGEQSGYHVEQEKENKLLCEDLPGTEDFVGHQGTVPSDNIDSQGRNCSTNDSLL
ELG1 repair inh: qHTS screen for small molecules that inhibit ELG1-dependent DNA repair in human embryonic kidney (HEK293T) cells expressing luciferase-tagged ELG1; HEK293T ELG1-luciferase reporter, luminescence, 16 h; DNA damage induced by 5-fluorouridine; Potency, µM (doses to about 46.1 µM), without a hit: top-dose activity change, negative = inhibition, actives largely listed as inhibitors; actives 2.3% (n = 330,000); AID 504467, 2011; also: potency is read from the fitted curve at half-maximal effect; nearly all actives have a fitted effect of over 55% in size
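Reporter activity after DNA damage by 5-fluorouridine is monitored. Compound-treated cells incubate 16 hr at 37 °C, then ONE-Glo is added for 30 min before luminescence reading.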
RORgamma inh: qHTS for inhibitors of ROR gamma transcriptional activity; Drosophila S2 Gal4-RORgamma UAS-luciferase reporter, 20 h; actives 5.4% (n = 310,000); Potency, µM (highest dose often 53.6 µM), for the others: top-dose activity change, negative = inhibition, actives largely listed as inhibitors; AID 2551, 2010; Nuclear receptor ROR-gamma (Mus musculus), P51450; also: potency is read from the fitted curve at half-maximal effect; nearly all actives have a fitted effect of over 60% in size
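Compounds are pin-transferred onto Drosophila Schneider cells expressing a copper-inducible Gal4–ROR gamma transactivation domain fusion. After 1 hr, copper sulfate is added to 700 uM final; luciferase is read 20 hr later.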
TSHR antag: Antagonists of the Thyroid Stimulating Hormone Receptor: HTS campaign; activity change, negative = inhibition, % at 11.5 µM; TSHR-expressing cells, TSH-stimulated cAMP HTRF, 2 h; stronger effect = lower value; Thyrotropin receptor (Homo sapiens), P16473; actives 0.2% (n = 330,000); AID 504810, 2011;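 active = activity change below a set negative limit, meaning inhibition stronger than a set level, cut at about -70% in these data; inconclusive = activity change between two set negative limits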
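Cell-based HTRF cAMP assay; TSHR cells + compound, TSH EC80 (4nM final), 2 h, 37 deg C. Lysis with anti-cAMP cryptate and cAMP-d2, 30 min RT, read 665/620 nm.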
An asterisk follows results filed as active; ? = inconclusive; / = no result given; [ ] = remark or other dose. Unless noted, calls follow the shape of the dose curve; as a rule, active = well fitted curve in the direction sought with a large enough effect; inconclusive = small, poorly fitted or top-dose-only effect, or another doubt; inactive = no such curve, though single readings can be large; an effect the other way counts as inactive or inconclusive. Unless noted, % is scaled to controls: 0 for no effect and ±100 for the full control effect.

SMILES	VP16 counter	B2AR arrestin	ELG1 repair inh	RORgamma inh	TSHR antag
Cc1ccsc1C=Nc1ccc(O)cc1	?	?	0%	10µM*	-22
O=C(CCl)N(Cc1ccccc1)c1ccccc1	?	0%	-25%	11µM*	8
COc1ccc(Br)c(C(=O)OCC(=O)NC2CCCCCC2)c1	/	0%	-21%	/	-33
C=CCN(C(=O)CSC1=NC(=O)CN1C(C)=O)c1nc(C)c(-c2ccccc2)s1	?	3%	?	13µM*	-33
O=C(Nc1ccc(CN2CCOCC2)cc1)c1ccccc1F	11µM*	0%	?	0.63µM*	-12
c1ccc(C[C@H]2CN=C(Nc3ccccc3)N2CC2CCCCCC2)cc1	/	0%	1%	/	4
O=C(CCNS(=O)(=O)c1ccccc1C(F)(F)F)NCCCc1ccccc1	/	-1%	12%	/	4
Cc1cc(C(=O)CSc2nnc(-c3cccc(F)c3)n2N)c(C)n1Cc1ccc2c(c1)OCO2	?	0%	?	40%	?
O=S(=O)(Nc1cccc2cccnc12)c1ccc(Br)cc1	1.3µM*	/	/	0.56µM*	/
COc1ccc(-c2cc(C(=O)N3CCN(c4ccccc4)CC3)c3ccccc3n2)cc1	-5%	0%	-24%	33%	-6
O=C(Nc1nc2ccccc2[nH]1)c1cccc(Br)c1	5µM*	0%	?	2.2µM*	-11
COc1ccc2c(c1)c(CC(=O)Nc1ccc(C(C)=O)cc1)c(C)n2C(=O)c1ccc(Cl)cc1	0%	-1%	12µM*	81%	-2
COC(=O)NC(c1cccc(F)c1)[C@@]1(C(=O)OC)CCCC1=O (some centres undefined)	-3%[10 µM]	/	/	-17%[10 µM]	/
Cc1cc(C)n(CCc2nc(-c3ccc(C)o3)cs2)n1	11µM*	?	17%	?	-5
Cc1c(Cl)cccc1NC(=S)NCCc1ccc(C(F)(F)F)cc1	?	1%	?	2.5µM*	-6
CCN1C(=O)[C@H]2[C@H]3CN=C(SCc4ccc(C(=O)OC)cc4)N3[C@@](C)(C(=O)OC)[C@H]2C1=O	/	-1%	1%	/	1
CCOc1ccc(-c2cnc3n2CCC3)cc1	-27%	0%	25%	16µM*	6
COc1c(Cl)cccc1-c1cn2ccccc2n1	?	0%	?	11µM*	-6
COc1ccc(Cc2noc(CN(C)Cc3ccc(-n4cccn4)cc3)n2)cc1OC	-3%	0%	?	25%	-9
COC(=O)C1=NN(C(=O)c2ccc(C)cc2)C(O)(c2ccc(Cl)cc2)C1 (centres undefined)	-6%	0%	2%	-35%	-3
COc1ccc(OC)c(NC(=O)CCN2CCN(C/C=C/c3ccccc3)CC2)c1	4%	5%	-17%	-6%	9
O=C1[C@H]2[C@H]3[C@H](O)[C@H](O)C/C(=N/OC[C@@H](O)COCc4ccco4)[C@@H]3CC[C@@H]2C(=O)N1c1cccc(Oc2ccccc2)c1	1%[10 µM]	/	/	-6%[10 µM]	/
COc1ccc(-c2cn(-c3ccc(OC)cc3)c3[n+]2-c2ccccc2CC3)cc1	4.5µM*	0%	9.2µM*	?	6
COC(=O)C1=C(C)N=C2SC(C#N)=C(N)N2C1c1ccc(OC)cc1 (centres undefined)	-8%	-1%	-3%	-44%	3
Cc1ccc(C(=O)NCc2cccnc2)cc1S(=O)(=O)N1CCCCCC1	7%	-1%	-1%	-1%	-3
SMILES	VP16 counter	B2AR arrestin	ELG1 repair inh	RORgamma inh	TSHR antag
COc1ccc2c(c1)[C@H]1[C@H](CO2)[C@H](c2ccccc2)[C@]2(C)C(=O)N[C@@H](C)C(=O)N12	/	0%	14%	/	5
COC(=O)c1ccc(NC(=O)CCN2C(=O)C3CC=CCC3C2=O)cc1 (centres undefined)	/	-1%	?	/	5
Cc1cccc(CNc2ccnc(-c3ccccc3CN(C)C)n2)c1	1%	/	/	-31%	/
O=Nc1onc(-c2ccc([N+](=O)[O-])cc2)c1NO	4.5µM*	?	-9%	3.5µM*	-9
CCOC(=O)c1cnc(-n2nc(C)cc2C)nc1NNc1ncc(-c2ccccc2)cn1	?	13%	?	5.6µM*	-2
COC(=O)/C(=C1/Oc2cc(C)oc(=O)c2S1)C(F)(F)F	1.1µM*	14%	?	0.71µM*	-23
CCN(CC)C(=O)c1[nH]cnc1C(=O)NCC(=O)OC(C)(C)C	3%	0%	-11%	1%	50
Cc1ccc(NC(=O)Cc2ccc(Cl)cc2)cc1S(=O)(=O)N1CCCCCC1	/	0%	11µM*	/	-46
COc1ccc(C2NN=C(c3ccc(C)cc3)S2)cc1OC (centres undefined)	?	-1%	?	2µM*	3
O=C(CNC(=S)N(Cc1ccccc1)Cc1ccccc1F)NCCc1ccccc1	-28%	0%	?	13µM*	4
CC1(C)CC(=O)C/C(=N\NC(=O)C2CC2c2ccccc2)C1 (centres undefined)	-16%	0%	-17%	-1%	12
CCOC(=O)c1cc(-c2ccco2)nc2c1c(C)nn2-c1ccccc1	?	3%	?	-4%	/
CNc1nnc(-c2ccc(N(C)C)cc2)s1	8.9µM*	0%	?	?	-8
COc1ccccc1CCNC(=O)C1CCC(=O)N(Cc2ccccc2OC)C1 (centres undefined)	-1%	-2%	11%	-19%	-1
O=C(N[C@H]1C/C=C\C[C@@H](CC(=O)N(CCO)Cc2ccccc2)C(=O)N[C@H](Cc2c[nH]c3ccccc23)COC1=O)OCC1c2ccccc2-c2ccccc21	/	0%	21µM*	/	-9
CC(C)(C)C(=O)Nc1ccc(C(=O)N/N=C/c2ccccc2OC(=O)c2ccc(Cl)cc2)cc1	-4%	-1%	18µM*	5%	14
Cc1cc(OCCCCCn2ccnc2)cc(C)c1Cl	5%	0%	-20%	24%	22
O=C(OCCOc1ccccc1F)c1cccc(S(=O)(=O)N2CCOCC2)c1	/	0%	-3%	/	-6
O=C(N/N=C/c1cccs1)/C(=C/c1ccccc1)NC(=O)c1ccccc1	?	0%	-5%	11µM*	0
COc1ccccc1CNC(=O)[C@H](C)NC(=O)C1CCN(C(=O)[C@H](CCSC)NC(=O)OC(C)(C)C)CC1	0%	-1%	3%	-8%	26
COc1ccc(CSCC(=O)N/N=C/c2ccccc2O)cc1	3.2µM*	0%	?	0.71µM*	-1
CCOC(=O)N1CCN(C(=S)NC(=O)c2ccc(F)c(F)c2)CC1	1µM*	4%	2%	0.63µM*	-2
CN(C1=C(NC(=O)c2ccccc2)C(=O)c2ccccc2C1=O)C1CCS(=O)(=O)C1 (centres undefined)	7.1µM*	0%	9.2µM*	14µM*	19

Assay outcomes (PubChem BioAssay)
